Compounds with a hit are over-represented: about 2.9% of the library has one in this group of screens.
ADAM17 inh – inhibits human ADAM17 | inhibition, % at 6.95 µM | hit rate 0.83% among 370,000 | recombinant ADAM17, EDANS/DABCYL FRET peptide cleavage | AID 720648;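 active = inhibition above the mean of compounds lying between control limits plus 3 SD, set per campaign, cut at about 8.5% in these data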;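 also: 0% = DMSO-only wells as the low control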
Target sequence (P78536 215-824 limits assumed): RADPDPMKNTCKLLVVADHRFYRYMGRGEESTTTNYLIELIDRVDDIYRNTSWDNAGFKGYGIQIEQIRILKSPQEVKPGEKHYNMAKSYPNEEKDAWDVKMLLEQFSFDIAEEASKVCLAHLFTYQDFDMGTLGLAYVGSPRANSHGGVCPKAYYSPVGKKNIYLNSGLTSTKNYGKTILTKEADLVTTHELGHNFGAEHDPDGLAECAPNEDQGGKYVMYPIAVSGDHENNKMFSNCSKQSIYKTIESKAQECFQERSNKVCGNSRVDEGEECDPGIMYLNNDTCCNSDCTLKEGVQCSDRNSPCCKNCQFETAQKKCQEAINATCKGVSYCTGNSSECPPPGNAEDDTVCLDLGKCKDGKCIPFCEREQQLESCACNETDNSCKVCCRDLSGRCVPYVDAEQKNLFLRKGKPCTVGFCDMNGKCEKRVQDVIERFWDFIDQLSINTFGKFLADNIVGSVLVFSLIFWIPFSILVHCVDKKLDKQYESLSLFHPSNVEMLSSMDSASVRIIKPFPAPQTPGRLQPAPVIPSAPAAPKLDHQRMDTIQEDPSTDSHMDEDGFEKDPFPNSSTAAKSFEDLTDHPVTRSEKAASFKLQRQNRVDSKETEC
proKLK7 act – activators of human kallikrein-7 zymogen | purified proKLK7, EDANS-DABCYL substrate fluorescence; 100% is mature enzyme control, 0% vehicle | activation, % at 7 µM | P49862 | hit rate 0.9% among 370,000;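 active = activation above the mean of all tested compounds plus 3 SD, computed per campaign excluding outliers beyond control limits, cut at about 13% in these data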
ADAM10 inh – inhibits human ADAM10; O14672; recombinant ADAM10, EDANS/DABCYL FRET peptide cleavage, 3 h; inhibition, % at 7 µM; hit rate 0.62% among 370,000;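 active = inhibition above a per-campaign cutoff equal to the mean of compounds falling between control-based bounds plus 3 SD, cut at about 20% in these data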;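 also: 0% = DMSO wells while the 100% control is not disclosed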
PLCg1 inh – PLC-gamma1 (human) inhibition, primary screen; purified PLC-gamma1, fluorogenic substrate, fluorescence; AID 720700; inhibition, % at 12.2 µM; hit rate 0.84% among 370,000; P19174; in the data active = inhibition above about 9.5%
PLCb3 inh – blocks human PLC-beta3 enzyme activity; Purified PLC-beta3, fluorogenic substrate, fluorescence; inhibition, % at 12.2 µM; hit rate 0.18% among 370,000; Q01970; in the data active = inhibition above about 11%;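 also: 0% = median of compound wells on plate and 100% = full blocker control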
proKLK7 act conf – proKLK7 activation, confirmation. shares compounds with proKLK7 act. AID 686949. purified proKLK7, EDANS-DABCYL substrate fluorescence; scaled: vehicle 0, mature enzyme 100. activation, % at 7 µM. hit rate 68% among 3,200;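 active = activation, as change over the incubation, above the mean of all tested compounds plus 3 SD, cut at about 13% in these data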
EDANS interfere – optically interferes with EDANS-DABCYL signal, flagging KLK7 hits. shares compounds with proKLK7 act. EDANS-DABCYL substrate fluorescence interference, no enzyme, 4 h; solvent 0%, active enzyme control 100%. activation, % at 7 µM. hit rate 80% among 3,200;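 active = activation above the all-compound mean plus 3 SD, ignoring values outside control-based bounds, cut at about 4.8% in these data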;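 also: value is the 4 h activation minus the activation read at time zero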
K7 EDANS ctr – counter-screen for kallikrein-7 activators: EDANS-DABCYL interference, dose response; shares compounds with proKLK7 act; EDANS-DABCYL peptide fluorescence interference, no enzyme; EC50, µM; hit rate 20% among 250; AID 720493;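 active = compounds that raise the fluorescence signal in this interference counterscreen, with EC50 at or below 10 µM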;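 also: intact quenched peptide substrate alone read at 355 nm excitation and 520 nm emission; signal is fluorescence gain from T0 to T4 after four hours at room temperature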
* = called active by the depositor; i = inactive; / = no result shown.

SMILES | ADAM17 inh | proKLK7 act | ADAM10 inh | PLCg1 inh | PLCb3 inh | proKLK7 act conf | EDANS interfere | others
O=C(NC1CC1)c1cc2c(s1)-c1ccccc1OC2 | i | 47* | i | i | i | 75* | 87*
Cc1cc(=O)oc2cc(OC(=O)c3ccco3)ccc12 | i | 459* | i | i | i | 729* | 769*
COc1ccc(NC(=O)c2ccccc2[N+](=O)[O-])cc1 | -2 | 0 | -1 | 3 | 3 | / | /
Cn1c(C(=O)NCc2ccccn2)cc2c(=O)n3ccccc3nc21 | i | 53* | i | i | i | 66* | 67*
N#Cc1ccc(-c2ccc(OCC(=O)Nc3cccnc3)cc2)cc1 | -9 | 18* | -15 | -2 | -14 | -1 | -1
COc1cc(/C=C/C(=O)Nc2ccncc2)cc(OC)c1OC | -129 | 28* | -390 | i | i | 8 | 18*
C=CCn1c(N)c(C(=O)OC(C)(C)C)c2nc3ccccc3nc21 | i | 46* | i | i | i | 80* | 71*
COc1cc2c(cc1OC)C(CCc1ccccc1)=NCC2 | i | 152* | i | i | i | 63* | 80*
CCN1CCN(Cc2c(O)ccc3c(=O)c(-c4ccc(OC)c(OC)c4)c(C)oc23)CC1 | -140 | 11 | -391 | -261 | -340 | / | /
COc1ccc(C2=NC(C)(C)Cc3cc(OC)c(OC)cc32)cc1 | -10 | 22* | -17 | -304 | -438 | 9 | 7.1*
CC(C)c1ccc(S(=O)(=O)/N=C2\C=C(NS(=O)(=O)c3ccccc3)C(=O)c3ccccc32)cc1 | 3 | 0 | 5 | 1 | -11 | / | /
CCCc1cc(=O)oc2cc(OC(=O)CN3C(=O)NC4(CCCC4)C3=O)ccc12 | i | 62* | i | i | i | 224* | 193*
C[C@]12c3[nH]c4cc(-c5ccco5)ccc4c3CCN1C(=O)[C@@H](CC(=O)NCc1ccco1)C[C@@H]2C(=O)N1CCCCC1 | -139 | 84* | -451 | i | i | 45* | 82*
Cc1ccccc1N1C(=O)C(Oc2ccc(Cl)cc2)C1CNCCCOC(C)C (stereo not given) | 0 | 0 | 9 | 5 | 2 | / | /
COc1ccc2cc(-c3ccccc3)c(=O)oc2c1 | i | 23* | i | i | i | 82* | 74*
CCOC(=O)CC1(CC(=O)OCC)NC(=O)c2c(C)sc(C(=O)OCC)c2N1 | -190 | 13* | i | -310 | -350 | 4 | 4.3*
O=C(c1ccco1)N1C(=O)c2cccc3cccc1c23 | -19 | 35* | -48 | -261 | -307 | 87* | 90*
[O-]/[N+](=C\C=C\c1ccccc1)c1ccccc1 | -7 | 0 | 3 | -3 | -10 | / | /
COc1nc(OCCNC(C)=O)nc(N(C)C)n1 | -1 | 0 | 8 | 2 | 6 | / | /
O=c1c2cc(N3CCOCC3)ccc2[nH]c(=S)n1CCCN1CCCC1 | -40 | 114* | -145 | i | i | 25* | 27*
Cn1c(=O)c2cc(NC(=S)NCc3ccccc3F)ccc2n1Cc1ccc(F)cc1 | -480 | -3 | i | i | i | / | /
COc1cccc(-c2cc(C(=O)NCC3CCCO3)c3cc(Br)cc(C)c3n2)c1 (stereo not given) | -1 | 0 | -5 | -1 | -7 | / | /
C(=N\N(Cc1ccccc1)c1ccccc1)/c1cccnc1 | 8 | 0 | 12 | 3 | 1 | / | /
CN(Cc1c(F)cccc1Cl)C(=O)c1cccc(S(=O)(=O)NCc2ccccc2)c1 | 4 | -1 | -2 | -3 | -7 | / | /
N#CC1=C(N)Oc2cc(N)ccc2C1c1ccccc1Cl (stereo not given) | -77 | 20* | -233 | -293 | -329 | 4 | 5.8*
SMILES | ADAM17 inh | proKLK7 act | ADAM10 inh | PLCg1 inh | PLCb3 inh | proKLK7 act conf | EDANS interfere | others
COc1ccc(-c2cc(C(=O)OCc3ccccn3)c3ccccc3n2)cc1 | -372 | 22* | i | i | i | -19 | -20
COc1ccc(OC)c(/C=C/C(=O)N(C)CC(=O)Nc2cc(C)ccc2C)c1 | -252 | 21* | i | i | i | 1 | 8.4*
COc1ccc(-c2cc(C(=O)NN=Cc3ccc(-c4ccccc4)cc3)[nH]n2)cc1 | 3 | 1 | 1 | -3 | 1 | / | /
COc1ccc(-c2c(S(=O)(=O)c3ccccc3)cnn2-c2ccccc2)cc1 | 3 | 1 | 10 | 0 | 2 | / | /
c1ccc(-c2noc(C3CCC3)n2)nc1 | -5 | 1 | -3 | 0 | -7 | / | /
CN1CCN(C(=O)c2ccc(-c3cnc4cccnn34)cc2)CC1 | i | 67* | i | i | i | 69* | 70*
O=C1Nc2ccc(S(=O)(=O)NCc3ccco3)c3cccc1c23 | -160 | 28* | -494 | i | i | 40* | 37*
COc1ccc(N(CC(=O)Nc2ccc(S(=O)(=O)N3CCCC3)cc2)S(C)(=O)=O)cc1OC | 0 | 1 | 0 | -2 | -1 | / | /
O=C(O)c1ccc(-c2nc(-c3ccccc3)c(-c3ccccc3)[nH]2)cc1 | i | 46* | i | i | i | 79* | 81*
Cn1c(COc2ccccc2)nnc1SCC(=O)Nc1ccccc1-c1ccccc1 | 5 | 1 | -3 | -1 | 2 | / | /
O=C(Nc1ccccc1-c1nc2ccccc2s1)c1ccc(Br)o1 | -1 | -1 | -2 | -105 | -144 | / | /
CCOC(=O)C1=C(O)C(=O)N(Cc2cccnc2)C1c1ccc(OC)cc1 (stereo not given) | -2 | -1 | -4 | 0 | -5 | / | /
CCOC(=O)N1CCN(c2nnc(-c3ccc(C)cc3)c3ccccc23)CC1 | -4 | 1 | -2 | -1 | 3 | / | /
O=C(Nc1ccccc1C(=O)O)c1ccc(Br)o1 | -5 | 0 | -5 | -2 | -1 | / | /
Cc1cc(=O)oc2c3c(cc(OCC(=O)NC(Cc4ccc(Cl)cc4)C(=O)O)c12)OC(C)(C)CC3 (stereo not given) | i | 13* | i | i | i | 8 | 3
COc1ccccc1C(=O)Nc1nnc(SCC(=O)NCC2CCCO2)s1 (stereo not given) | -2 | 0 | 0 | -3 | -12 | / | /
COc1cc2c(cc1OC)C(Cc1ccc(O)cc1)N(C)CC2 (stereo not given) | -11 | 17* | -47 | -23 | -38 | 68* | 90*
OCCC1CN(Cc2cccn2-c2ncccn2)CCN1Cc1ccc(F)cc1 (stereo not given) | -6 | 0 | 4 | -4 | -14 | / | /
CN(C)c1ccc(N=Nc2ccccc2C(=O)OCC(=O)NC2CCCC2)cc1 | 7 | 1 | 12 | 5 | 1 | / | /
